Source: PubChem
LGR2 antag: inhibitors of bursicon-induced LGR2 CRE-luciferase signal, primary screen, cell-based, HEK293, CRE-luciferase reporter, bursicon stimulation; inhibition, % at 9.99 µM; bursicon-stimulated, 4 h; Drosophila bursicon receptor LGR2 (rickets); AID 720647, 2013; hit rate 0.35% among 380,000;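 active means drop in luminescence signal, shown as inhibition above about 50% in the replicate tests, limit read from the data, passing the limit was not always enough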;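 further: agonist challenge used bursicon conditioned medium at about half maximal strength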
TWEAK-Fn14 inh: inhibitors of TWEAK-Fn14 signaling, primary screen, luciferase reporter cells, uHTS | inhibition, % at 10 µM | TWEAK-stimulated Fn14 reporter cells, luciferase luminescence, 8 h | hit rate 2% among 360,000; in the data active means inhibition above about 50%
TROY NFkB inh: inhibitors of TROY-driven NF-kB signaling, primary screen, Q293 LMP1-TROYcd cells, NF-kB luciferase, uHTS. hit rate 0.98% among 360,000. inhibition, % at 10 µM. Q293 LMP1-TROYcd NF-kB luciferase reporter, 4 h;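 active means compounds whose plate-normalised and pattern-corrected inhibition of the luciferase reporter signal at the single screening dose is 50% or more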
PAX8 reporter: inhibitors of PAX8-driven TPO luciferase reporter, primary screen, RMG-I cells, single concentration | SteadyGlo, 24 h | inhibition, % at 12.6 µM | hit rate 1.2% among 360,000 | AID 652154, 2013;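 active means mean replicate inhibition at least 60% with every replicate also reaching 60%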;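 further: luciferase light reporting Pax8 driven TPO promoter activity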
EWS-Fli inh: EWS/Fli-driven NR0B1 reporter inhibitors, primary screen, A673 cells, NR0B1 luciferase, luminescence, MLPCN library | viability-normalised | inhibition, % at 12.6 µM | hit rate 0.67% among 350,000;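 active means mean inhibition of at least 50% after viability correction, with every replicate also passing that limit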;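 further: firefly luciferase signal divided by Alamar Blue viability fluorescence both relative to DMSO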
Numbers stand for hits; 0 = inactive; ? = inconclusive; - = no result given. An excerpt weighted towards active compounds, which were near 2.8% of everything screened.

SMILES	LGR2 antag	TWEAK-Fn14 inh	TROY NFkB inh	PAX8 reporter	EWS-Fli inh
O=c1oc2ccc(Br)cc2cc1S(=O)(=O)c1ccc(F)cc1	-	91	0	-	-
COc1cccc(N2CCN(C(C)C(=O)NC34CC5CC(CC(C5)C3)C4)CC2)c1 (configuration not stated)	0	90	0	0	0
O=C(C1CCCC1)N1[C@H](CO)[C@@H]2c3ccccc3N(S(=O)(=O)c3ccc(F)cc3)C[C@@H]21	0	-	-	0	0
COc1ccccc1NS(=O)(=O)c1cccc(NC(=O)Nc2ccccc2)c1	0	0	0	0	0
Cc1nc2ccccc2c2nc3ccccc3n12	0	0	0	-	-
Cc1ccc(S(=O)(=O)N(C)C[C@@H]2OCCCC[C@H](C)Oc3ccc(NS(=O)(=O)c4cccs4)cc3C(=O)N([C@@H](C)CO)C[C@H]2C)cc1	0	-	-	0	0
Cc1c(C(=O)OCc2ccccc2)[nH]c2c1C(=O)CC(c1ccco1)C2 (configuration not stated)	-	0	0	-	-
C=CC(=O)Nc1sc2c(c1C(N)=O)CCCC2	-	0	0	80	0
C[C@H]1CCCCO[C@@H](CN(C)Cc2ccc3c(c2)OCO3)[C@@H](C)CN([C@@H](C)CO)C(=O)c2cc(NC(=O)C3CCCCC3)ccc2O1	0	-	-	0	0
CC(=O)N(C)C[C@@H]1Oc2cc(C#CC3CCCC3)ccc2S(=O)(=O)N([C@@H](C)CO)C[C@H]1C	0	-	-	0	0
CC[C@@]1(C(=O)OC)N[C@H](CN(C)C(=O)c2ccc(C(C)(C)C)cc2)[C@@H]2C(=O)N(Cc3ccccc3)C(=O)[C@@H]21	0	0	0	0	0
CSc1nc2ccc(N3C(=O)C4CCCCC4C3=O)cc2s1 (configuration not stated)	-	106.7	0	-	-
CCN(CC)c1ccc(C(=O)OCC(=O)Nc2ccccc2-c2ccccc2)cc1	0	72	0	0	0
S=C(Nc1ccc(Cl)c(Cl)c1)NC1CCCCC1	0	63	0	-	0
O=C(CSc1ccc(Cl)cc1)Nc1cc(-c2nc3ncccc3o2)ccc1Cl	0	-	-	-	0
Cc1cc(C)c(C)c(OCC(=O)NCC2CCCO2)c1 (configuration not stated)	-	0	0	-	-
CC1CC(C)C[N+](=C2C=C(N3CCCC3)CC(C)(C)C2)C1 (configuration not stated)	0	0	0	75	0
Cc1ccccc1-c1ccc([C@@H]2[C@H](CO)N3CCCCN(C(=O)Nc4cccc(F)c4)C[C@@H]23)cc1	0	-	-	108	61
CCN(c1nc(N)c(C(=O)N=C(N)N)nc1Cl)C(C)C	0	0	0	107.2	0
C[C@@H]1CN([C@@H](C)CO)C(=O)c2cccc(NS(=O)(=O)c3ccc(F)cc3)c2O[C@@H]1CN(C)C(=O)Nc1ccc2c(c1)OCO2	0	-	-	0	0
COc1ccc(-c2cn3cc(C(=O)NN)ccc3n2)cc1	0	0	0	0	0
O=C(Nc1cccc(C(F)(F)F)c1)Nc1nnc([C@@H]2C[C@H](O)[C@@H](CO)O2)s1	-	55	0	0	0
CN1c2ccc(Br)cc2[C@H]2[C@H](CCN2C(=O)C2CC2)[C@@H]1CO	0	-	-	0	0
CCCCN(CCCNC(=O)c1ccc2c(c1)NC(=O)CN2C)c1ccccc1	91	108	90	?	0
CN1C(=O)c2cc(NC(=O)c3ccccc3Cl)ccc2OC[C@@H]2O[C@H](CC(=O)NCC(F)(F)F)CC[C@H]21	0	-	-	0	0
SMILES	LGR2 antag	TWEAK-Fn14 inh	TROY NFkB inh	PAX8 reporter	EWS-Fli inh
C[C@H](CO)N1C[C@H](C)[C@H](CN(C)Cc2ccncc2)Oc2c(NC(=O)Nc3ccc4c(c3)OCO4)cccc2C1=O	0	-	-	0	0
OC(CN1CCN(c2ccccn2)CC1)Cn1c2ccc(Cl)cc2c2cc(Cl)ccc21 (configuration not stated)	-	51.8	0	-	-
CC(C)(C)OC(=O)NCCCCCNC(=O)c1nc[nH]c1C(=O)NCC(=O)OCc1ccccc1	85	0	0	0	0
O=C(Nc1cccc(-c2ccc(N3CCCCC3)nn2)c1)c1ccc(Br)o1	0	0	0	0	0
CC(C)c1ccc(Nc2ncc3c(n2)CCN(C(=O)Nc2ccc(F)c(Cl)c2)C3)cc1	0	78	65	0	0
O=C(Cc1ccccn1)NCC[C@@H]1CC[C@@H](NC(=O)Nc2ccc(F)cc2)[C@H](CO)O1	0	-	-	0	0
CCCOc1ccc(F)cc1-c1cc(C(=O)NCc2cc(C(F)(F)F)cc(C(F)(F)F)c2)[nH]n1	-	52.9	0	-	-
COc1cccc(/C=C/C(=O)OCC(=O)c2ccccc2)c1OC	0	65	51	0	0
Cc1ccc(S(=O)(=O)N[C@H]2C=C[C@H](CC(=O)N3CCN(c4ccccc4)CC3)O[C@@H]2CO)cc1	0	-	-	0	0
C[C@H]1CN([C@@H](C)CO)C(=O)c2cc(C#CCC3CCCC3)cnc2O[C@@H]1CN(C)S(=O)(=O)c1cccs1	0	-	-	67	0
CC(C)CC1NC(=O)N(Cc2nc3ccccc3s2)C1=O (configuration not stated)	0	72.3	0	0	0
C[C@H]1CN([C@@H](C)CO)C(=O)c2cc(NC(=O)CCN3CCOCC3)ccc2O[C@@H]1CN(C)Cc1ccc(C(=O)O)cc1	0	-	-	-	0
Cc1cccc(Nc2nc(-c3ccc4c(c3)OCCO4)cs2)c1	-	70	66	-	-
C[C@@H]1CN([C@H](C)CO)C(=O)c2cc(NC(=O)Nc3cccc4ccccc34)ccc2O[C@@H](C)CCCCO[C@H]1CN(C)Cc1ccccc1	0	-	-	0	74
Cc1nc(-c2cccc(NC(=O)c3ccc(Br)o3)c2)cs1	0	0	0	0	0
O=C(NC1CCC1)[C@@H]1[C@@H](CO)[C@@H]2Cn3c(ccc(-c4ccc(F)cc4)c3=O)[C@@H]2N1Cc1ccccn1	0	-	-	-	0
CCN(CC)CCNc1cc(C)nc2c1C(=O)C(=O)C=C2N1CCCCC1	0	0	0	73.1	0
C[C@H]1CN([C@@H](C)CO)C(=O)Cc2cc(NC(=O)Nc3ccc4c(c3)OCO4)ccc2O[C@H]1CN(C)S(=O)(=O)c1ccc(F)cc1	0	-	-	-	52.9
c1cnc2nc(-c3ccc4c(c3)OCO4)cn2c1	0	0	0	0	0
CCCCCCCCN1C(=O)[C@@H](CC(=O)N2CCSCC2)C[C@@]2(C(=O)OC)C1=C[C@H](C1CCCC1)O[C@@H]2C	0	-	-	0	0
